# Data from the supplement of paper PMC6555819.
# Assays:
# Assay in all cases: PBM binding z-score (relative to random genomic background probes); higher = stronger binding; sequences stand for … in GC…GCGATTGACAGCGTAGAATGAAGG
# [1] = system: RARb homodimer (NR concentration 270 nM)
# Outline: (§1)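 Probes were double-stranded and carried 34-nt variable regions with direct-repeat seeds, single-nucleotide variants, half-site ablations and random human genomic background sequences, printed on custom Agilent 4×180K protein-binding microarrays. Arrays were incubated 1 h with ligand-free nuclear receptor dimers in PBS pH 7.4, 2% milk, 0.02% Triton X-100, 1 mM DTT, 0.2 mg/mL BSA and 0.4 mg/ml salmon testes DNA. Antibodies against each partner (one per run) detected binding, and scanned fluorescence was regression-normalized. Binding z-scores use the random background probes as reference.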
# [2] = system: RARg:RXRa (NR concentration 270 nM, RXRa partner concentration 90 nM)
# Outline: as §1
# [3] = system: RARg homodimer (NR concentration 270 nM)
# Outline: as §1
# [4] = system: RXRa DBDmut IVT, anti-RXR (DBD mutation: RXRa K156A/R161A, NR concentration 90 nM)
# Outline: as §1
# [5] = system: RXRa homodimer (NR concentration 180 nM)
# Outline: as §1
# [6] = system: THRa:RXRa (NR concentration 90 nM, RXRa partner concentration 90 nM)
# Outline: as §1
# [7] = system: THRa homodimer (NR concentration 90 nM)
# Outline: as §1
# [8] = system: VDR homodimer (NR concentration 270 nM)
# Outline: as §1
Sequence,PBM binding z-score [1],PBM binding z-score [2],PBM binding z-score [3],PBM binding z-score [4],PBM binding z-score [5],PBM binding z-score [6],PBM binding z-score [7],PBM binding z-score [8]
TTACCAAGGTGAGCTGAGGTGGTTGATCCAACTC,-0.15,0.00376,-0.00239,-0.813,0.0948,2.98,-0.0561,-0.641
CAAACTAGGTCAGGAAAGGTCAAAGTCGAATGAC,5.66,6.84,7.48,1.51,6.81,4.74,1.62,3.13
ACAGACAGGTCAGTGAAGGTAACTCAGCTGGACG,2.48,3.33,4.21,0.616,2.23,3.86,-0.151,-0.256
TCTTGGAGGACACGAAGGTCAGAGCTTTCCAGAG,3.54,3.23,3.69,0.774,1.83,2.89,0.692,1.13
TCTTGTAGATCAAGCAGGTTAAGAACGCCTGAGT,0.231,0.0271,-0.224,0.465,0.465,0.437,-0.161,0.189
ACAGACAGGTGATCAAGGTAACTCAGGCTATCAT,0.159,0.183,0.508,-0.511,0.28,1.72,0.997,-0.138
CCTCCGAGGACAGAAGGTCAGAGCTGTCCGCTTT,3.67,3.52,3.34,0.589,2.37,2.76,1.17,0.494
CTCGAAAGGTCGTGCTCAGGTGAGTAGACCAAAC,2.36,5.23,3.76,1.79,4.83,3.96,0.703,0.392
ATCGAAAGGGCGAGGTGAGTATAGAGAAAGGGAA,1.45,1.48,1.58,-0.127,0.756,1.63,0.413,-0.029
CCTACTGGGCCATCAGATCATTGATATCAACGTT,-0.087,0.0829,0.48,0.0432,-0.148,-0.114,-0.322,0.0449
AGAACGAGGGCAACGAGTTGATAGCACGGGTGGC,0.919,1.41,1.74,1.76,0.952,0.99,-0.357,2.5
ACTCGGAGGACAAAGGGCAGAGCTACGCCAGTGA,1.69,1.81,1.91,0.468,0.615,0.877,-0.631,-0.288
CTCGCAAGGTCGGTTGAGGTGAGTATACGGATAA,1.72,1.27,1.25,0.828,1.01,4.74,1.75,0.439
AATACAGGGTCATCGTAGGGCAGAGTACGCACAG,3.67,6.04,5.73,3.64,7.22,4.59,1.42,3.02
ACTAGTTGGTGAGCTGAGGTCACACACAATTCGG,3.86,3.85,3.11,0.874,4.01,4.44,5.07,3.31
TCTAGCAGGCCAGAGGGTCATTCAAGAGGTACGG,2.65,2.78,2.02,0.504,2.87,1.83,-0.373,1.28
CAAACTAGGTCACGAAAGATCAAAGTCGAATGAC,3.2,4.8,5.53,1.99,4.09,3.49,1.43,0.583
ACTATTAGTTGAGACGAGGGCACCCGATAGGTTG,1.01,0.598,1.02,0.586,0.681,2.57,0.574,0.89
CCGACTGGGGCATAAGGTTCCCATAAGCCAGCCC,-0.217,-0.0298,-0.0621,-0.59,-0.271,-0.0053,-0.165,-0.209
ATCGAAAGGTGGAAGGTGAGTATACCCACCCGAA,0.363,0.767,0.717,-1.21,1.12,0.406,-0.497,0.146
CCTACTGGGCCTCGAAAGGTCATTGATTCAGTGA,4.35,4.09,3.27,0.125,4.83,3.14,0.721,1.43
CGAACTAGGTCAGAACATGACAGTGAAGGATGAT,1.74,2.34,2.89,0.671,1.33,1.24,0.0482,0.133
ATATGAAGGTTACATCCGGGTCATTCAGGCTATG,3.52,4.75,2.62,1.08,3.74,4.11,2.47,2.96
ACTAGTTGGTCAGCTGAGGTCACACAGAATTCGG,4.54,4.18,4.44,1.41,4.19,5.12,5.11,3.47
TCATATAGGTGAATGCTAGGTGAAAGTCCGATCT,0.945,1.54,0.61,1.39,0.992,2.06,0.5,-0.483
AGAATGAGGTTATACGTAGATCAGTGAAGAAAGT,0.6,1.71,1.14,1.92,2.12,1.99,0.44,0.703
CCAGCCAGGTGAAAGGTAACTCAGTCTGGTACGC,0.43,0.724,0.203,-0.519,1.37,1.55,0.326,-0.192
CGTCTAAGGTCAGAGAGGTCAGTGAATGCCGAGT,5.36,6.8,7.77,3.83,6.37,4.66,3.81,5.7
